Assay outcomes deposited in PubChem BioAssay by National Center for Advancing Translational Sciences (NCATS).
Sampled rows, rich in hits. Any-hit rate of the full collection: about 5.8%.
SW480 rereplic = DNA re-replication induction in SW480 cells. SW480 DNA re-replication, Hoechst DNA content imaging, 48 h. AID 624297. 340,000 compounds, 1.8% hits. Potency, µM (doses to about 46.1 µM), actives largely listed as activators; further: nearly all actives have a fitted effect of over 55% in size
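SW480 cells exposed to compounds for 48 hr at 37 C, 5% CO2, then Hoechst-stained 40 min. Nuclear DNA content imaged by fluorescence scanning (405 nm excitation, 500-530 nm emission); re-replication scored as increased high-intensity nuclei.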
MCF10A rereplic = inducers of DNA re-replication in MCF 10A breast cells | AID 624296 | MCF 10A DNA re-replication, Hoechst nuclear intensity, 48 h | 350,000 compounds, 2.9% hits | Potency, µM (doses to about 46.1 µM), usual class: activators; further: nearly all actives have a fitted effect of over 50% in size
PINK1 modulator = changes PINK1 expression. 410,000 compounds, 0.2% hits. PINK1 immunofluorescence, high-content cytometry, 24 h. Potency, µM (doses to about 76.6 µM), most hits filed as activators; active means well fitted activation curve with a large enough effect; inconclusive means small, poorly fitted or top-dose-only effect; cell line not stated here; further: nearly all actives have a fitted effect of over 65% in size
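PINK1 protein level read as immunofluorescence by microplate cytometer in a fixed, stained stable cell line after 24 h exposure to five compound concentrations, with CCCP as control.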
ALOX12 inh = blocks human arachidonate 12S-lipoxygenase | P18054 | purified 12hLO, xylenol orange hydroperoxide absorbance | Potency, µM (series often up to 108 µM), usual class: inhibitors | 580,000 compounds, 1.1% hits
Target sequence (P18054 whole entry, looked up): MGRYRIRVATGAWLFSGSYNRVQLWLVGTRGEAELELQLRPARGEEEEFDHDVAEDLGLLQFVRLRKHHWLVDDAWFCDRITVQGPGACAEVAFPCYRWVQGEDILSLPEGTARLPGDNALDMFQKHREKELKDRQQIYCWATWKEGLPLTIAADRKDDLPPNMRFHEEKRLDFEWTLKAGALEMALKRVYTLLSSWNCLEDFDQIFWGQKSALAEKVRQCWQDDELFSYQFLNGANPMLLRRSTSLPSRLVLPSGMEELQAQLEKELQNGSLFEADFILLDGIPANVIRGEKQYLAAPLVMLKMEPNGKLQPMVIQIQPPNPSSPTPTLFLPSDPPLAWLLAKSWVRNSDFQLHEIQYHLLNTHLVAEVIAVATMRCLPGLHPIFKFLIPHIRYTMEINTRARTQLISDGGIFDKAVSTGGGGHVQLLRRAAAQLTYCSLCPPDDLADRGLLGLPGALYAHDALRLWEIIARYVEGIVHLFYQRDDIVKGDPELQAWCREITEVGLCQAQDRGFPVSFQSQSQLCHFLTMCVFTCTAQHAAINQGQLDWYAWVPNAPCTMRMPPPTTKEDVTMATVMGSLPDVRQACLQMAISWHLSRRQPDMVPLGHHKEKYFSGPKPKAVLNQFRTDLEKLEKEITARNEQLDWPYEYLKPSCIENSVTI
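Purified human 12hLO (150 nM final) in 25 mM Hepes, 0.01% Triton X-100, pH 7.0 was preincubated 15 min at room temperature with compound. Then 40 uM arachidonic acid was added, 30 min. Hydroperoxide was read by Fe-XO absorbance ratio 573/405 nm.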
KB-V1 MDR tox = kills drug-selected multidrug resistant KB-V1 cells | Potency, µM (top dose mostly 46.1 µM), actives largely listed as cytotoxic | KB-V1 MDR cells viability, CellTiter-Glo, 72 h | 400,000 compounds, 3.4% hits; further: nearly all actives have a fitted effect of over 60% in size
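KB-V1 cells (P-gp-expressing MDR subline of KB-3-1) in phenol-red-free DMEM with 10% FBS were exposed to library compounds over a concentration series for 72 h at 37 degrees C. Viability read by CellTiter-Glo luminescence; concentration-effect curves fitted after normalization.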
KB-3-1 tox = kills parental KB-3-1 adenocarcinoma cells; KB-3-1 viability, CellTiter-Glo ATP luminescence, 72 h; Potency, µM (series often up to 46.1 µM), usual class: cytotoxic; 400,000 compounds, 1.4% hits; AID 1347075; further: nearly all actives have a fitted effect of over 60% in size
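Viability of parental KB-3-1 cells, measured by CellTiter-Glo luminescence, followed a 72 h incubation at 37 °C with pinned compounds in phenol-red-free DMEM containing 10% FBS.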
Of the large screens only hits and unclear results are named; the others gave an inactive call. Unless noted, the call rests on the fitted dose curve; in most records, active means well fitted curve in the direction sought with a large enough effect; inconclusive means small, poorly fitted or top-dose-only effect, or another doubt; inactive means no such curve, though single readings can be large; an effect the other way counts as inactive or inconclusive.

Fc1ccc(C(Nc2ccccn2)c2c[nH]c3ccccc23)cc1 (centres undefined)	ALOX12 inh 6.3µM
COC(=O)c1cccc(COC(=O)C2Cc3ccccc3C(=O)O2)c1 (centres undefined)	none (no result: SW480 rereplic, MCF10A rereplic, PINK1 modulator, KB-V1 MDR tox, KB-3-1 tox)
O=[N+]([O-])c1ccc(Sc2cc[n+]([O-])c3ccccc23)c([N+](=O)[O-])c1	SW480 rereplic 0.82µM, KB-V1 MDR tox inconclusive
COC(=O)c1ccc(-c2ccco2)n1Cc1nc(-c2ccc(OC)c(OC)c2)oc1C	MCF10A rereplic 18µM, ALOX12 inh inconclusive, KB-3-1 tox inconclusive
CN(C)CCCNC(=S)NCCc1ccccc1	none (no result: SW480 rereplic, MCF10A rereplic, PINK1 modulator, KB-V1 MDR tox, KB-3-1 tox)
CNC(=O)COc1cccc(N)c1	none (no result: SW480 rereplic, MCF10A rereplic, PINK1 modulator, KB-V1 MDR tox, KB-3-1 tox)
Cn1c(-c2ccccc2)cnc1NCc1ccc(F)cc1	ALOX12 inh inconclusive
O=C(CN1CCN(c2ncc(C(F)(F)F)cc2Cl)CC1)NCCNc1ncc(C(F)(F)F)cc1Cl	SW480 rereplic inconclusive, MCF10A rereplic 18µM, ALOX12 inh inconclusive, KB-V1 MDR tox inconclusive
Cc1nn(Cc2cccc(F)c2)c(C)c1NC(=O)c1c([N+](=O)[O-])c(C)nn1C	none
Cc1cc(N=Cc2c(O)ccc3cc(Br)ccc23)no1	MCF10A rereplic 13µM, ALOX12 inh inconclusive
CCOc1cc(C#N)ccc1OCc1ccccc1	none (no result: SW480 rereplic, MCF10A rereplic, PINK1 modulator, KB-V1 MDR tox, KB-3-1 tox)
CCOc1cc(C2SC(NC(C)=O)=NN2C(C)=O)ccc1OCc1ccccc1F (centres undefined)	none (no result: SW480 rereplic, MCF10A rereplic, PINK1 modulator, KB-V1 MDR tox, KB-3-1 tox)
CNc1snc(C)c1C(=O)N(C)CCOc1ccccc1	none (no result: SW480 rereplic, MCF10A rereplic, PINK1 modulator, KB-V1 MDR tox, KB-3-1 tox)
O=C(Nc1ccc(F)cc1F)c1ccc2c(c1)[nH]c(=O)n2Cc1ccc(F)cc1	MCF10A rereplic 5.8µM
COc1ccc(/C(O)=C/c2nc3ccccc3n(-c3ccccc3)c2=O)cc1	SW480 rereplic inconclusive, MCF10A rereplic 8.2µM, PINK1 modulator inconclusive
O=C(Nc1nccs1)c1csc(NC2CCCC2)n1	none (no result: SW480 rereplic, MCF10A rereplic, PINK1 modulator, KB-V1 MDR tox, KB-3-1 tox)
Fc1ccc2c(c1)C1OCCCC1C(c1ccccc1)N2 (centres undefined)	SW480 rereplic inconclusive, MCF10A rereplic 6.5µM
COc1ccc(C(=O)/C=C/C(=O)N(CC(=O)NC2CCCCC2)CC2CCCO2)c(O)c1 (centres undefined)	MCF10A rereplic 11.6µM, KB-V1 MDR tox inconclusive, KB-3-1 tox inconclusive
CCOc1ccc(-n2nc3cc(C)c(N)cc3n2)cc1	SW480 rereplic 16µM, MCF10A rereplic 18µM, ALOX12 inh inconclusive
COC(=O)C1C(O)=C(C(C)=Nc2cccc3ccccc23)C(=O)CC1(C)C (centres undefined)	SW480 rereplic 5.8µM
Cc1c(NC(=O)/C=C/c2cn(-c3ccccc3)nc2-c2ccc(F)cc2)c(=O)n(-c2ccccc2)n1C	MCF10A rereplic 18µM, KB-3-1 tox inconclusive
Cc1ccc2[nH]cc(C(C(=O)O)N3CCN(c4cccc(Cl)c4)CC3)c2c1 (centres undefined)	none (no result: SW480 rereplic, MCF10A rereplic, PINK1 modulator, KB-V1 MDR tox, KB-3-1 tox)
Cc1nn(CC(=O)N(C(C)C)C(C)C)c(C)c1S(=O)(=O)NC(C)(C)C	none (no result: SW480 rereplic, MCF10A rereplic, PINK1 modulator, KB-V1 MDR tox, KB-3-1 tox)
c1ccc(-c2cnc3n2C[C@H](CNCc2cccs2)OC3)cc1	none (no result: SW480 rereplic, MCF10A rereplic, PINK1 modulator, KB-V1 MDR tox, KB-3-1 tox)
Cc1ccccc1CC(=O)NC1CCN(c2cc(-c3ccccc3)[nH]n2)CC1	none (no result: SW480 rereplic, MCF10A rereplic, PINK1 modulator, KB-V1 MDR tox, KB-3-1 tox)
CC(=O)Nc1ccc(NC2=Nc3ccccc3N3C2=Nc2c(c(C)nn2-c2ccccc2)C3c2ccccc2)cc1 (centres undefined)	SW480 rereplic inconclusive, MCF10A rereplic inconclusive, KB-V1 MDR tox inconclusive, KB-3-1 tox 8.2µM
CN1CCc2nc(SCC(=O)Nc3ccc(Cl)cc3)c(C#N)cc2C1	SW480 rereplic inconclusive, MCF10A rereplic inconclusive, ALOX12 inh 5.6µM
COC(=O)c1ccc(NC(=O)COc2ccc3c(C)cc(=O)oc3c2)cc1	none (no result: SW480 rereplic, MCF10A rereplic, PINK1 modulator, KB-V1 MDR tox, KB-3-1 tox)
Cc1ccc(Nc2ncccc2C(N)=O)cc1	none
N#Cc1ccc(F)c(CSc2nnc(N)s2)c1	none (no result: SW480 rereplic, MCF10A rereplic, PINK1 modulator, KB-V1 MDR tox, KB-3-1 tox)
Cc1cn2nc(C(=O)NC3CCCCCC3)cc2c(N2CCCC2)n1	none (no result: SW480 rereplic, MCF10A rereplic, PINK1 modulator, KB-V1 MDR tox, KB-3-1 tox)
Cc1cc(C(=O)OCC(=O)NC2CCS(=O)(=O)C2)c(C)n1-c1ccccc1 (centres undefined)	KB-V1 MDR tox 16µM, KB-3-1 tox inconclusive
OCC1(CCCc2ccccc2)CCN(Cc2cnc(N3CCOCC3)s2)CC1	MCF10A rereplic inconclusive, KB-V1 MDR tox inconclusive, KB-3-1 tox 21µM
O=C1c2cccc(OCC(=O)N3CCCc4ccccc43)c2CCN1Cc1ccc(F)cc1	MCF10A rereplic 15µM, KB-V1 MDR tox 9.2µM, KB-3-1 tox inconclusive
Cc1ccc(Sc2ccc([N+](=O)[O-])cc2[N+](=O)[O-])nc1	SW480 rereplic inconclusive, MCF10A rereplic inconclusive, KB-3-1 tox inconclusive
Cc1ccc(SCC(=O)Nc2nccs2)cc1	none
